Source: PubChem BioAssay (The Scripps Research Institute Molecular Screening Center)
PAFAH2 inh – inhibitors of human PAFAH2; Q99487; recombinant PAFAH2, FP-rhodamine activity probe, fluorescence polarization; inhibition, % at 3.39 µM; actives 0.99% (n = 340,000);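 active = inhibition above the mean over all tested compounds plus 3 SD, cut at about 30% in these data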;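 note: inhibitors block probe labeling of enzyme so polarization drops; 0% = enzyme with DMSO and 100% = wells lacking PAFAH2 protein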
PAFAH1B2 FP inh – inhibitors of human PAFAH1B2. P68402. recombinant PAFAH1B2, FP-rhodamine activity probe, fluorescence polarization. inhibition, % at 3.39 µM. actives 1.2% (n = 340,000);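 active = inhibition above the mean of all tested compounds plus 3 SD, cut at about 24% in these data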;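 note: 0% = enzyme with DMSO and 100% = wells lacking PAFAH1B2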
pPAFAH inh – inhibitors of human plasma PAF acetylhydrolase (pPAFAH); inhibition, % at 3.39 µM; recombinant pPAFAH, FP-rhodamine probe fluorescence polarization; actives 1.5% (n = 330,000); Q13093; AID 463082;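 active = inhibition above the mean inhibition across the screen plus 3 SD, cut at about 25% in these data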;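 note: inhibitors block binding of the rhodamine activity-based probe so polarization drops; 0% = enzyme with DMSO and 100% = wells lacking pPAFAH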
PAFAH1B3 FP inh – PAFAH1B3 (human) inhibition; recombinant PAFAH1B3, FP-rhodamine probe, fluorescence polarization; inhibition, % at 3.39 µM; actives 0.28% (n = 340,000); AID 492972;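 active = inhibition above the screen-wide average of all tested compounds plus 3 SD, cut at about 25% in these data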;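 note: 0% = enzyme with DMSO only and 100% = wells lacking PAFAH1B3 protein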
eLon inh – E. coli protease La inhibition; P0A9M0; purified E. coli Lon protease, fluorescence polarization; inhibition, % at 7.94 µM; actives 0.42% (n = 360,000); in the data active = inhibition above about 13%, passing the limit was not always enough;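 note: 0% = enzyme with probe and DMSO and 100% = no enzyme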
Rin1 Abl inh – inhibitors of human Rin1-Abl protein interaction; TR-FRET Rin1/Abl binding, biochemical; P00519+Q13671; inhibition, % at 7.35 µM; AID 588664; actives 0.4% (n = 360,000); in the data active = inhibition above about 5%, passing the limit was not always enough
eLon confirm – confirmation of E. coli Lon protease inhibitors; shares compounds with eLon inh; purified E. coli Lon, fluorescence polarization; inhibition, % at 7.94 µM; actives 31% (n = 1,400); AID 602230; in the data active = inhibition above about 16%;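 note: 0% = enzyme with probe and DMSO and 100% = no enzyme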
An asterisk follows results filed as active; x = no result shown; + = active, no number. Shown are actives, neighbours in structure and some others; about 3.1% of the full set was active somewhere.

SMILES | PAFAH2 inh | PAFAH1B2 FP inh | pPAFAH inh | PAFAH1B3 FP inh | eLon inh | Rin1 Abl inh | eLon confirm
COc1ccc(NC(=O)NS(=O)(=O)c2ccc(C)cc2)cn1 | -1 | -1 | x | 8 | 87* | -2 | 28*
COc1ccc(C(=O)NC2CCN(C(=O)NCc3ccccc3)CC2)cc1 | 1 | 6 | 14 | 10 | -8 | 0 | x
CC(NC(=O)COC(=O)/C=C/c1cccc(C(F)(F)F)c1)c1ccccc1 (configuration not stated) | 16 | -2 | 3 | 5 | -5 | 7 | x
CCC(C)CNC(=O)c1[nH]c(C(F)(F)F)nc1-c1ccccc1 (configuration not stated) | x | x | x | x | -15 | 0 | x
CC(C)CC(NC(=O)OC(C)(C)C)C(=O)O (configuration not stated) | 6 | -2 | -2 | 5 | 19* | -2 | -6
COC(=O)c1nn(-c2cccc(C(F)(F)F)c2)ccc1=O | -3 | 4 | -2 | 6 | 19* | 0 | -9
Cc1cccc(C)c1NC(=O)C(C)N1CCCC1 (configuration not stated) | 1 | 4 | 1 | -4 | -3 | 6 | x
CN(C)Cc1csc(NC(=O)Nc2ccccc2Oc2ccccc2)n1 | x | x | x | x | 86* | -3 | 6
O=C1C=CC(=Nc2cccc3c2C(=O)c2ccccc2-3)O1 | 5 | 5 | x | 11 | + | -8 | 6
COC(=O)Nc1sc(C(=O)N(C)C)c(C)c1C(=O)OC | -4 | 3 | -4 | 7 | -4 | 0 | x
CC(NC(=O)c1cc(S(=O)(=O)N2CCCC2)cn1C)c1ccccc1 (configuration not stated) | 1 | 4 | 6 | 2 | -4 | 1 | x
Cc1ccc(N(CC(=O)N2CCCC2)S(C)(=O)=O)c(C)c1 | 6 | -6 | 0 | 1 | 36* | 3 | 7
COc1cc(NC(=O)COC(=O)CC2CC3CCC2C3)cc(OC)c1 (configuration not stated) | 12 | 11 | 15 | 0 | 8 | 1 | x
Cc1c(C2Nc3ccccc3NC3=C2C(=O)CC(C)(C)C3)cnn1C (configuration not stated) | -1 | 5 | 1 | 1 | 144* | -1 | 2
Cn1c2ccccc2c(=O)c2ccc(NCc3ccc4c(c3)OCO4)cc21 | 6 | -1 | x | -1 | 17* | -5 | 3
Cc1[nH]c2ccccc2c1SCc1nnc(SCc2ccccc2)n1C | 22 | 4 | 7 | 7 | 6 | 4 | x
CCOc1cc(/C=C2\CCCc3c2nc2ccccc2c3C(=O)O)ccc1OC | 13 | 4 | 11 | 5 | 115* | 1 | 66*
CCOc1ccc(C(C(=O)NC2CCCCC2)N(C(=O)c2csnn2)C2CC2)cc1 (configuration not stated) | -3 | 3 | -1 | 0 | 24* | 1 | 7
O=C(c1ccccc1NS(=O)(=O)c1cccs1)N1CCCC1 | 4 | 8 | 3 | 5 | 20* | 3 | -5
O=C(CCl)N1c2ccccc2Oc2ccc3ccccc3c21 | 30* | 24 | x | 30* | + | -12 | 24*
COc1cccc2c1C(=O)c1c(O)c3c(c(O)c1C2=O)C[C@@](O)(C(=O)CO)C[C@@H]3OC1CC(N)C(O)C(C)O1 (some centres not stated) | 54* | 52* | x | 52* | + | -10 | +
COc1ccc(N2CCN(C(=O)CN3C(=O)c4ccccc4S3(=O)=O)CC2)cc1 | -7 | 5 | -2 | 2 | 20* | -1 | -8
O=C(CNC(=O)c1ccccc1)OCC(=O)N1N=C(c2ccc(Cl)cc2)CC1c1ccco1 (configuration not stated) | 9 | 0 | 14 | 9 | 0 | 0 | x
COc1cc(NCCCn2ccc(NC(=O)OCc3ccccc3)nc2=O)cc(OC)c1OC | -3 | -2 | x | -2 | -6 | -1 | x
CC(C)(C)OC(=O)N(CCc1ccccc1)Cc1ccc(OCc2cccc(NC(=O)/C=C/c3ccccc3)c2)cc1 | -51 | -5 | x | 0 | 15* | 2 | -7
COC(=O)c1c(NC(=O)CN2C(=O)C(=O)N(CC(C)C)C2=O)sc(C)c1C | -1 | 2 | 16 | 0 | -1 | 0 | x
